ssDAF-12 act: S. stercoralis DAF-12 nuclear receptor activators, primary screen, cell-based, luminescence, HEK293, GRIP1 co-expression, lit1-tk-luc; Nuclear hormone receptor DAF-12 (Strongyloides stercoralis); HEK293 ssDAF-12/GRIP1 lit1-tk-luc reporter; % of 3 µM dafachronic acid response; activation, % at 6.8 µM; 370,000 compounds, 1% hits; AID 652126, 2013;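 active means activation above the mean over all tested compounds plus 3 SD, cut at about 0.9% in these data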;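 further: 0% = DMSO-only wells and 100% = 3 µM delta7-dafachronic acid wells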
AHR act: AHR activators, primary screen, cell-based, luminescence, luciferase reporter, human; Aryl hydrocarbon receptor (Homo sapiens), P35869; AHR-responsive luciferase reporter cells; activation, % at 5 µM; 320,000 compounds, 2.5% hits; in the data active means activation above about 47%;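 further: 0% = vehicle wells and 100% = reference agonist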
DAX1 inh-1: DAX1 (NR0B1) inhibitors on StAR promoter, primary screen, cell-based, luminescence, SF-1 (NR5A1), full-length DAX-1; HEK293T StAR-luciferase reporter, SF-1/DAX-1 repression relief; inhibition, % at 6.8 µM; 370,000 compounds, 1.1% hits;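 active means inhibition above the mean over all tested compounds plus 3 SD, cut at about 3.6% in these data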;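 further: 0% = DAX-1 cells with DMSO and 100% = cells lacking DAX-1 with DMSO; higher inhibition means more luminescence from relief of DAX-1 repression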
DAX1 inh-2: DAX1 (NR0B1) inhibitors, primary screen, cell-based, HEK293, Gal4-DAX1, luciferase luminescence; Nuclear receptor subfamily 0 group B member 1 (Homo sapiens), P51843; HEK293 Gal4-DAX1 luciferase reporter; inhibition, % at 6.75 µM; 340,000 compounds, 0.99% hits; AID 504766, 2011;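 active means inhibition above the mean over all tested compounds plus 3 SD, cut at about 4.2% in these data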;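 further: 0% = DAX1-transfected cells with DMSO and 100% = empty-vector control cells with DMSO; inhibition shows as a rise in luminescence from relieved DAX1 repression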
Target sequence (P51843 207-470 limits assumed): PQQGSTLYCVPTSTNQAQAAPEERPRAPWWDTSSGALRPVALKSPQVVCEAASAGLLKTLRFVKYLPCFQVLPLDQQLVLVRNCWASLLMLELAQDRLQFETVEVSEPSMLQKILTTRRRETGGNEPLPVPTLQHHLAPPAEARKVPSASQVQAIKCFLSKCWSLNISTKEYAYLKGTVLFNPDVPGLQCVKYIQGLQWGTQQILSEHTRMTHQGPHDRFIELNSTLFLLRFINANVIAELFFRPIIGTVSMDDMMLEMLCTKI
hcDAF-12 act: H. contortus DAF-12 nuclear receptor activators, primary screen, cell-based, luminescence, HEK293, lit1-tk-luc reporter. activation, % at 6.8 µM. HEK293 hcDAF-12 lit1-tk-luc reporter; 0% DMSO, 100% Δ7-dafachronic acid. 370,000 compounds, 1.4% hits;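 active means activation above the mean of all tested compounds plus 3 SD, cut at about 5.5% in these data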;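 further: 100% = response to 3 µM Δ7-dafachronic acid high control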
hgDAF12 agonist: H. glycines DAF-12 receptor agonists, primary screen, cell-based, luminescence, HEK293, GAL4 fusion, UAS-luciferase | Nuclear hormone receptor DAF-12 (Heterodera glycines), GAL4 fusion | HEK293 GAL4-hgDAF12 UAS-luciferase reporter, agonist luminescence; normalized to butyrate control | activation, % at 6.8 µM | 370,000 compounds, 1.8% hits;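 active means activation above a cutoff set at the mean of all screened compounds plus 3 SD, cut at about 10% in these data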;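 further: 0% = DMSO wells and 100% = sodium butyrate wells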
LXR ag: LXR agonists, Gal4 luciferase reporter, confirmation, counter-screen for hcDAF-12 agonist project, cell-based, luminescence, HEK293, H. contortus campaign; shares compounds with hcDAF-12 act; HEK293 Gal4-LXR tk-luc reporter, 24 h; normalized: DMSO 0%, positive control 100%; activation, % at 6.8 µM; 3,400 tested, under 10 active; AID 743027, 2013;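 active means mean percent activation of the reporter above a cutoff set as the average over tested compounds plus their standard deviation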
hcDAF12 conf: H. contortus DAF-12 receptor agonists, confirmation, cell-based, luminescence, HEK293, lit1-tk-luc, triplicate; 3,400 compounds, 61% hits; shares compounds with hcDAF-12 act; HEK293 hcDAF-12 lit1-tk-luc reporter; % of Δ7-dafachronic acid response; activation, % at 6.8 µM; AID 743032, 2013;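 active means mean activation across triplicate tests above the threshold derived from the earlier primary screen, cut at about 5.5% in these data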;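 further: 0% = DMSO only wells and 100% = 3 µM Δ7-dafachronic acid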
Numbers without * were called inactive; x = no result given. Hits are enriched below; roughly 5.7% of the tested compounds scored in any of these assays.

SMILES	ssDAF-12 act	AHR act	DAX1 inh-1	DAX1 inh-2	hcDAF-12 act	hgDAF12 agonist	LXR ag	hcDAF12 conf
COc1cc(SC)ccc1C(=O)Nc1nc2ccccc2[nH]1	-3	-4	-2	-4	-9	-17	x	x
O=C(CCCOc1ccc(Cl)cc1Cl)NCCCn1ccnc1	-2	16	0	-1	-1	2	x	x
Nc1c(-c2ccccc2)n[nH]c1-c1ccccc1	-1	134*	1	-1	7.0*	8	1	7.7*
COc1ccc(OCCNC(=O)c2ccccc2Cl)cc1	0	0	0	-1	-1	2	x	x
C=CCn1c(COc2ccc(CC)cc2)nnc1SC/C(O)=C(\C#N)c1nc2ccccc2[nH]1	0	20	0	0	8.2*	2	0	6.1*
CNC(=O)COC(=O)/C=C/c1c(C)nn(-c2ccccc2)c1C	0	0	0	1	8.4*	1	0	1
Cc1ccc(-n2nnc(-c3nccn3C)n2)cc1	0	4	3	-3	6.9*	7	1	7.3*
CCN(C[C@H]1N[C@@](CC)(C(=O)OC)[C@H]2C(=O)N(C)C(=O)[C@@H]12)C(=O)c1ccc(F)cc1	-1	-1	1	1	12*	-4	0	3
COc1cccc(OC)c1C(=O)Nc1cccc(S(=O)(=O)Nc2ccccc2Cl)c1	-1	4	1	1	-1	6	x	x
C/C(=N\NC(=O)Cn1cnc2ccccc21)c1cccs1	-1	9	0	1	-2	1	x	x
Cn1c(SCC(=O)NCC2CCCO2)nnc1-c1c[nH]c2ccccc12 (configuration not stated)	0	1	-1	1	0	2	x	x
Cc1nn(CC(=O)NC2CCC(C)CC2)c(=O)c(C#N)c1C (configuration not stated)	-1	-1	1	0	0	0	x	x
O=C(CN1C(=O)NC2(CCCC2)C1=O)N1CCN(S(=O)(=O)c2ccccc2)CC1	0	0	0	2	0	0	x	x
O=C(NCc1cccc(C(F)(F)F)c1)C1CC(c2ccccc2C(F)(F)F)=NO1 (configuration not stated)	-1	4	0	1	-1	0	x	x
O=C(O)COc1ccccc1/C=N/NC(=O)c1cc2ccccc2cc1O	2.7*	58*	2	0	11*	10	0	5
COc1ccc(NC(=O)CN(C)CC(=O)N2CCCCCC2)cc1	-1	x	-1	1	0	-2	x	x
Clc1ccc(-c2cnn3c(-c4ccncc4)ccnc23)cc1	0	72*	3	4	7.2*	13*	2	8.4*
C/C(=N\NC(=O)c1ccccc1)c1c(C)[nH]n(-c2ccccc2)c1=O	0	4	1	4.8*	9.2*	7	0	-1
Cc1ccc(NC(=O)CCS(=O)(=O)c2ccc3nc(C)sc3c2)cc1	-2	1	0	1	-1	-1	x	x
Cc1c(P(=O)(c2ccccc2)c2ccccc2)c2ccccc2n1C	-1	x	-1	x	-3	1	x	x
COc1cc(C#Cc2c(C=O)n(C)c3ccccc23)cc(OC)c1	0	33	0	0	6.9*	1	0	3
O=C(/C=C/c1c(F)cccc1Cl)Nc1cccnc1	1	50*	1	3	7.1*	11*	1	6.8*
Cn1c(C(=O)Nc2ccc(Cl)cc2)cc2cc(Cl)ccc21	0	68*	0	0	8.3*	4	0	7.9*
CCOC(=O)C1(C)CCCN1C(=O)c1ccccc1F (configuration not stated)	-1	x	0	x	7.1*	2	0	0
CSCCC(NC(=O)c1ccc(Cl)cc1)C(=O)OCC(=O)Nc1cc(Cl)ccc1C#N (configuration not stated)	0	56*	0	0	7.5*	1	0	3
SMILES	ssDAF-12 act	AHR act	DAX1 inh-1	DAX1 inh-2	hcDAF-12 act	hgDAF12 agonist	LXR ag	hcDAF12 conf
O=C(NCCc1ccccc1)C(=Cc1ccc(C(=O)O)cc1)C(=O)NCCc1ccccc1	-1	1	0	0	-2	1	x	x
COc1ccc(OC)c(/C=N/N(C)c2ccccc2)c1	-1	-3	3	3	1	9	x	x
O=C(c1ccc([N+](=O)[O-])cc1)N1CCSC1c1ccccc1Cl (configuration not stated)	-2	2	1	1	1	-1	x	x
C(=N\n1cnnc1)/c1ccc2c(c1)OCO2	0	6	-1	-1	-1	1	x	x
CCOC(=O)C1=C(C)N(C)C(C)=C(C(=O)OCC)C1c1ccc(C(=O)OC)cc1	-1	-1	0	1	-1	-4	x	x
c1ccc2c(Cn3ccnc3)c[nH]c2c1	0	21	0	0	8.0*	3	0	2
COc1ccc(/C=[N+](\[O-])C2N(c3ccccc3)C(=S)SC2(C)C)cc1OC (configuration not stated)	-1	-2	0	2	9.3*	3	0	0
O=C(N=Nc1c(O)[nH]c2ccccc12)c1cccs1	1.9*	40	4.4*	2	15*	21*	1	15*
CN1CC(=O)N2[C@@H](C[C@]3(c4c[nH]c5ccccc45)c4ccccc4N(S(=O)(=O)c4ccccc4)[C@H]23)C1=O	0	x	x	x	6.6*	-1	0	4
CN(N=Nc1cccc([N+](=O)[O-])c1)c1ccccc1	-1	7	0	1	2	4	x	x
CCN(C[C@H]1N[C@@](Cc2ccccc2)(C(=O)OC)[C@H]2C(=O)N(C)C(=O)[C@@H]12)C(=O)c1ccc(F)cc1	-1	0	2	0	-1	-2	x	x

Source: PubChem
